Inconclusive results are not listed. Unmarked numbers belong to inactive results. Calls of active or inactive are those of the source. Calls follow the shape of the dose curve; as a rule, active = well fitted curve in the direction sought with a large enough effect; inconclusive = small, poorly fitted or top-dose-only effect, or another doubt; inactive = no such curve, though single readings can be large; an effect the other way counts as inactive or inconclusive.
Tested on: not listed separately
Experiment: qHTS to identify inhibitors of the type 1 interferon - major histocompatibility complex class I in skeletal muscle: primary screen against the NCATS Mechanism Interrogation Plate v5.0 (MIPE) Libary (AID 1347411); also: nearly all actives have a fitted effect of over 65% in size; also: potency is read from the fitted curve at half-maximal effect;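 as to activity change, negative = inhibition: plate controls were vehicle for no effect and reference inhibitor for full effect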
Conditions: iHSKM cells + IFN-b, HiBiT-tagged MHC-I luminescence, 24 h; series mostly up to 45.8 µM; activity change, negative = inhibition: at the top concentration
Outline: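 Luminescence from HiBiT-tagged endogenous HLA-B*08:01 served as the MHC class I read-out. CRISPR-engineered C25cl48 human myoblasts received 4.0 ng/ml IFN-beta plus compound for 24 hrs, with an 11-point, 1:3 series topping at 46 uM final.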

Compound	Potency	activity change, negative = inhibition [%]
CC(C)[C@]12O[C@H]1[C@@H]1O[C@]13[C@]1(O[C@H]1C[C@H]1C4=C(CC[C@@]13C)C(=O)OC4)[C@@H]2O	82.9 nM (active)	
CSCC[C@@H](NC(=O)[C@@H](Cc1ccccc1)NC(=O)CNC(=O)CNC(=O)[C@@H](N)Cc1ccc(O)cc1)C(=O)O		13.8
CC(C)(O)C(=O)Nc1ccc([N+](=O)[O-])c(C(F)(F)F)c1		-16.7
O=C(O)CNC(=O)c1c(O)c2ccccc2n(Cc2ccccc2)c1=O		-19.4
O=c1[nH]c2ccccc2n1C1CCN(Cc2ccc(-c3[nH]c4cc5ncnc5cc4nc3-c3ccccc3)cc2)CC1		-6.52

Target: Protein phosphatase 1D (Homo sapiens) (UniProt O15297)
Sequence (O15297 whole entry, looked up): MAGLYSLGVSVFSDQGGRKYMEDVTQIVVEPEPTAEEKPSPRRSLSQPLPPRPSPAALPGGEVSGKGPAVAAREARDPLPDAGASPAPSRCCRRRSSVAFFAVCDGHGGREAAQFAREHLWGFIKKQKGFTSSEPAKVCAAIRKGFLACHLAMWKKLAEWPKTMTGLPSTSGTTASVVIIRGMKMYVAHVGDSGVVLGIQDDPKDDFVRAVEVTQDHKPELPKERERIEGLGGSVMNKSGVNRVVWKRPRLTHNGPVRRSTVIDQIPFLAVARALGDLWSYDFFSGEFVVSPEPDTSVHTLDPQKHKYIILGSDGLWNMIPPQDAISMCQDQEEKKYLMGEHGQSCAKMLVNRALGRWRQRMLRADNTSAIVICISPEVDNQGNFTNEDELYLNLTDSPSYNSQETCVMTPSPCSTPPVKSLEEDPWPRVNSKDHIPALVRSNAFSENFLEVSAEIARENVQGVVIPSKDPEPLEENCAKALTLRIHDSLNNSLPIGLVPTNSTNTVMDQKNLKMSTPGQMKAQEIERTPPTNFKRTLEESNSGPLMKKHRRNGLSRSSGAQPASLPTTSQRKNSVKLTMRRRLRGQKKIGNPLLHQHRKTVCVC
Experiment: RapidFire Mass Spectrometry qHTS Assay for Modulators of WT P53-Induced Phosphatase 1 (WIP1) (AID 1347424);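 also: amount of dephosphorylated VEPPL-S-QETFS peptide product formed by WIP1; plate controls were DMSO wells for no effect and GSK830371 inhibitor control at 10 µM for full effect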
Conditions: WIP1 dephosphorylation of phosphopeptide, RapidFire MS; series mostly up to 128 µM; activity change, negative = inhibition: at the top concentration
Outline: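 10 nM WIP1 + cpd, 1 h RT; + 2 uM VEPPL-pS-QETFS, 5 min RT; stop 0.5% formic acid; labelled product standard 1 uM; RapidFire MS. Buffer 50 mM Tris pH 7.5, 30 mM MgCl2, 1 mM TCEP.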

Compound	activity change, negative = inhibition
Oc1ccc2c3c1O[C@H]1[C@@H](O)C=C[C@H]4[C@@H](C2)NCC[C@@]341	-7.95%
O=[N+]([O-])c1cc([N+](=O)[O-])c2ccccc2c1	-10.7%
C=CCC1=C(C)C(OC(=O)C2C(C=C(C)C)C2(C)C)CC1=O (centres undefined)	62.1%
CCCCC(CC)COC(=O)c1ccccc1C(=O)OCC(CC)CCCC (centres undefined)	35.5%
CC(O)CN1CCN(CC(=O)[O-])CCN(CC(=O)[O-])CCN(CC(=O)[O-])CC1.[Gd+3] (centres undefined)	3.04% [at 63 µM]
CCOP(=O)(NC(C)C)Oc1ccc(SC)c(C)c1 (centres undefined)	47.6%
O=C(O)COc1nc(Cl)c(Cl)cc1Cl	5.78%
Nc1ccc(Sc2ccc(N)cc2)cc1	-7.36%
CC1(C)CC/C(=C/c2ccc(Cl)cc2)C1(O)Cn1cncn1 (centres undefined)	38%
O=S(=O)(O)C(F)(F)C(F)(F)C(F)(F)C(F)(F)F	-11.7%
CCCCOC(=O)c1ccccc1C(=O)OCc1ccccc1	49.1%
CCC1(CCC(C)C)C(=O)NC(=O)NC1=O	-2.34%
O=C(Nc1ccccc1-c1ccc(Cl)cc1)c1cccnc1Cl	7.7%
CC(C)(C)NC[C@H](O)c1ccc(O)cc1Cl	1.87% [at 63 µM]
CC(C)Oc1cccc(NC(=O)c2ccccc2C(F)(F)F)c1	-1.66%
CCO/N=C(\CC)C1=C(O)CC(c2c(C)cc(C)cc2C)CC1=O (centres undefined)	32.4%
COc1ccc(C(c2ccc(OC)cc2)C(Cl)(Cl)Cl)cc1	0.535%
Fc1cc(Br)ccc1CBr	6.97% [at 63 µM]
Nc1ccc([N+](=O)[O-])cc1	9.53%
COc1nn(CSP(=S)(OC)OC)c(=O)s1	-22.2%
CC(C)(C)C(O)C(Oc1ccc(Cl)cc1)n1cncn1 (centres undefined)	36.4%
O=C(O)C(Cl)Cl	7.29% [at 63 µM]
O=[N+]([O-])c1c2ccccc2cc2ccccc12	-2.76%

Tested on: not listed separately
Experiment: Primary qHTS for inhibitors of La Crosse Virus (LACV) - induced cell death in SH-SY5Y cells (AID 1508616);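 also: top concentration of the series differs between compounds; 0% = infected DMSO wells and 100% = uninfected DMSO wells; higher means more rescue of cells from virus-induced death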
Conditions: SH-SY5Y LACV cytopathicity rescue, ATP luminescence, 6 d; series mostly up to 9.63 µM; activity change: at the top concentration
Outline: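 Protection against LACV-induced cell death is scored in SH-SY5Y cells exposed to compounds and virus (0.01 MOI) for 6 days. Data normalized to virus-infected DMSO wells and virus-free DMSO wells.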

Compound	activity change
Oc1ccc2c3c1O[C@H]1[C@@H](O)C=C[C@H]4[C@@H](C2)NCC[C@@]341	26.1%
O=[N+]([O-])c1cc([N+](=O)[O-])c2ccccc2c1	-8.32% [at 8.54 µM]
O=C1C(I)=CC(=C(c2cc(I)c(O)c(I)c2)c2ccccc2C(=O)O)C=C1I	3.32% [at 4.29 µM]
C=CCC1=C(C)C(OC(=O)C2C(C=C(C)C)C2(C)C)CC1=O (centres undefined)	-3.88% [at 8.54 µM]
CCCCC(CC)COC(=O)c1ccccc1C(=O)OCC(CC)CCCC (centres undefined)	43.4% [at 8.54 µM]
CC(O)CN1CCN(CC(=O)[O-])CCN(CC(=O)[O-])CCN(CC(=O)[O-])CC1.[Gd+3] (centres undefined)	7% [at 4.29 µM]
CCOP(=O)(NC(C)C)Oc1ccc(SC)c(C)c1 (centres undefined)	55.4% [at 8.54 µM]
O=C(O)COc1nc(Cl)c(Cl)cc1Cl	9.31% [at 8.54 µM]
Nc1ccc(Sc2ccc(N)cc2)cc1	1.84% [at 8.54 µM]
CC1(C)CC/C(=C/c2ccc(Cl)cc2)C1(O)Cn1cncn1 (centres undefined)	-3.74% [at 8.54 µM]
O=S(=O)(O)C(F)(F)C(F)(F)C(F)(F)C(F)(F)F	-11%
CCCCOC(=O)c1ccccc1C(=O)OCc1ccccc1	30.1% [at 8.54 µM]
CCC1(CCC(C)C)C(=O)NC(=O)NC1=O	8.95% [at 8.54 µM]
O=C(Nc1ccccc1-c1ccc(Cl)cc1)c1cccnc1Cl	31.4% [at 8.54 µM]
CS(=O)(=O)c1ccc(C(=O)C2C(=O)CCCC2=O)c([N+](=O)[O-])c1	-2.41% [at 8.54 µM]
ClC1=C(Cl)[C@]2(Cl)[C@@H]3[C@@H]4C[C@@H]([C@H]5O[C@@H]45)[C@@H]3[C@@]1(Cl)C2(Cl)Cl	45.3% [at 8.54 µM]
CC(C)(C)NC[C@H](O)c1ccc(O)cc1Cl	-2.66% [at 4.29 µM]
CC(C)Oc1cccc(NC(=O)c2ccccc2C(F)(F)F)c1	46.2% [at 8.54 µM]
Cc1nccc2c1[nH]c1ccccc12	4.39%
CCO/N=C(\CC)C1=C(O)CC(c2c(C)cc(C)cc2C)CC1=O (centres undefined)	29.6% [at 8.54 µM]
O=C(O)c1cc(Oc2ccc(C(F)(F)F)cc2Cl)ccc1[N+](=O)[O-]	-11.6% [at 4.29 µM]
Fc1cc(Br)ccc1CBr	-3.24% [at 4.29 µM]
Nc1ccc([N+](=O)[O-])cc1	-7.34% [at 8.54 µM]
COc1nn(CSP(=S)(OC)OC)c(=O)s1	40.4% [at 8.54 µM]
CC(C)(C)C(O)C(Oc1ccc(Cl)cc1)n1cncn1 (centres undefined)	8.88% [at 8.54 µM]
O=C(O)C(Cl)Cl	-1.09% [at 4.29 µM]
CN[C@@H]1C[C@@H](c2ccc(Cl)c(Cl)c2)c2ccccc21	-14.1%
O=[N+]([O-])c1c2ccccc2cc2ccccc12	-0.132% [at 8.54 µM]

Target: Calcium and integrin-binding protein 1 (Homo sapiens) (UniProt Q99828)
Sequence (Q99828 whole entry, looked up): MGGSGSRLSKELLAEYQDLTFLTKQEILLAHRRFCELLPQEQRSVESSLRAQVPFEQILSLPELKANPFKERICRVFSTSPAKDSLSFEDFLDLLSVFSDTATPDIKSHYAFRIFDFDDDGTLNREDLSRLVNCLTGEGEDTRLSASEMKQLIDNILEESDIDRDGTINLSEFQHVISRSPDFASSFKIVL
Experiment: Validation qHTS for Identification of Calcium Integrin Binding protein 1 (CIB1) Competitor (AID 1508618); also: % is scaled to controls: 0 for no effect and ±100 for the full control effect
Conditions: CIB1-GST / FITC-alphaIIb peptide fluorescence polarization; series mostly up to 114 µM; activity change, negative = inhibition: at the top concentration
Outline: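 In this qHTS validation, the LOPAC set (up to 114 uM) was tested for blocking CIB1 binding to a fluorescein-tagged alphaIIb peptide, with FP detection at 480/540 nm.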

Compound	activity change, negative = inhibition [%]
Cc1nccc2c1[nH]c1ccccc12	13.1
c1ccc(CCCN2CCN(CCOC(c3ccccc3)c3ccccc3)CC2)cc1	4.49
CN[C@@H]1C[C@@H](c2ccc(Cl)c(Cl)c2)c2ccccc21	1.88

From PubChem BioAssay (NCATS)
